Screening results deposited in PubChem BioAssay by several laboratories.
ERa SRC1 pot: enhancers of ERα–SRC-1 coactivator binding, primary screen, biochemical, TR-FRET, ERα LBD, low estradiol. TR-FRET ERalpha-LBD/SRC-Cy5 coactivator binding, 2 h; 100 = basal binding, no effect. coactivator binding (% of control), % at 25.6 µM. actives 1.3% (n = 86,000); in the data active = activity above about 200%;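 note: binding measured in presence of low estradiol as agonist stimulus; 0% = peptide alone without receptor and 100% = receptor with peptide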
Target sequence (P03372 whole entry, looked up, the tested form may be a part): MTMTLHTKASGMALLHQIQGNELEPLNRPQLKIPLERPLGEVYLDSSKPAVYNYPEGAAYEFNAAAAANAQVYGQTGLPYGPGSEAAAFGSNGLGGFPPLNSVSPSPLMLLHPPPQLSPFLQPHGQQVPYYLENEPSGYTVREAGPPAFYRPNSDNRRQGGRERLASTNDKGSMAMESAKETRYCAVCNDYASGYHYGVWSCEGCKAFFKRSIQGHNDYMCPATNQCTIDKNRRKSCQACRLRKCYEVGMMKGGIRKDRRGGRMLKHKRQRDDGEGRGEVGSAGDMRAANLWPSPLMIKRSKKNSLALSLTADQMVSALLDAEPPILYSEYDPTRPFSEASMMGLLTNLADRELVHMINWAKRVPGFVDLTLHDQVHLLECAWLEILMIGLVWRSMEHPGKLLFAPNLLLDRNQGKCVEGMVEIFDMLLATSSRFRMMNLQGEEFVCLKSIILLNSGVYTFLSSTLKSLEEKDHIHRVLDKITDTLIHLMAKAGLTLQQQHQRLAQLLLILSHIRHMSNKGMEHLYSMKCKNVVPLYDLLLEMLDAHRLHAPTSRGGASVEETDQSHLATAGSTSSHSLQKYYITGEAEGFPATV
EphB4 antag: EphB4-ephrin-B2 interaction antagonists, primary screen, biochemical, TNYL-RAW peptide probe, fluorescence polarization. AID 720, 2007. actives 0.15% (n = 97,000). inhibition, % at 7 µM. Ephrin type-B receptor 4 (Homo sapiens), P54760. EphB4 LBD / TNYL-RAW-Alexa532 peptide;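 active = inhibition above the screen-wide mean inhibition plus 3 SD, cut at about 15% in these data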;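 note: 0% = DMSO wells and 100% = excess unlabeled TNYL-RAW peptide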
ERa coact inh: ERα–SRC-1 coactivator interaction inhibitors, primary screen, biochemical, TR-FRET, ERα LBD, estradiol-bound. TR-FRET ER-alpha LBD / SRC-1 peptide. inhibition, % at 25.6 µM. actives 1.7% (n = 86,000). Estrogen receptor (Homo sapiens), P03372; in the data active = inhibition above about 50%;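 note: 0% = receptor plus peptide control and 100% = peptide only without receptor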
ERb SRC1 inh: inhibitors of ERβ-SRC1 coactivator interaction, primary screen, biochemical, TR-FRET, ERβ LBD, SRC-1 peptide; Estrogen receptor beta (Homo sapiens), Q92731; TR-FRET ER-beta LBD / SRC1-Cy5 peptide binding; receptor agonist-loaded with 1 µM estradiol; inhibition, % at 25.6 µM; actives 1.3% (n = 86,000);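 active = compounds whose percent inhibition of the receptor-coactivator binding signal exceeds about 50% in the single-dose screen, limit read from the data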;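 note: 0% = receptor plus peptide wells without compound and 100% = peptide-only wells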
Numbers without * were called inactive; nt = not tested or not shown; [ ] = remark or other dose. In the library only some 2.8% were active in any assay of this set; here they are far more common.

SMILES | ERa SRC1 pot | EphB4 antag | ERa coact inh | ERb SRC1 inh
COc1cc(/C=N/NC(=O)CN2CC(c3ccccc3)CC2=O)ccc1OC(=O)N(C)C (stereo unspecified) | nt | 1 | nt | nt
CCOc1ccc2[nH]c(=O)c(CN(CCO)C3(c4nnnn4C4CCCCC4)CCCCC3)cc2c1 | 239* | -5 | 12 | -1
CCCCCCn1c(=O)c(C(=O)Nc2c(C)n(C)n(-c3ccccc3)c2=O)c(O)c2ccccc21 | 81 | nt | 2 | -12
C[C@]12CCC(=O)C=C1CCC1C2CC[C@@]2(C)C1CC[C@@]2(O)CC#N (stereo partly specified) | 97 | nt | 1 | 54*
CCN(CC)P(=O)(NC(=O)C(Cl)(Cl)Cl)N(CC)CC.[Cl-].[Cl-].[Cl-].[Nd+3] | 95 | 6 | 69*[fluorescence artefact?] | 50*[fluorescence artefact?]
CCOc1cccc(N2C(=O)CC(=O)NC2=O)c1 | 105 | 17*[fluorescence artefact?] | 14 | -6
FC(F)(F)C1=NC(C(F)(F)F)=NP(N2CCOCC2)(N2CCOCC2)=N1 | 104 | nt | 3 | 3
COc1cc(CN2CCN(C(=O)COc3ccccc3)CC2)cc(OC)c1OC | 104 | 8 | -10 | 6
O=C1CN(C(=O)CN2CCCCC2)C(c2ccccc2)c2cc(Br)ccc2N1 (stereo unspecified) | 106 | 16* | -3 | -5
c1ccc2cc3cc4ccccc4cc3cc2c1 | 109 | nt | -5 | 8
CC1CCC(NCC(O)c2ccccc2)CC1 (stereo unspecified) | 294*[fluorescence artefact?] | 7 | 1 | -4
O=C(CSC1c2ccccc2-c2ccccc21)N/N=C/c1ccccc1O | 89 | -7 | -2 | -17
COc1ccc2[nH]c(C)c(CCN3CCC(=O)C(C)C3C)c2c1 (stereo unspecified) | 83 | 1 | 41 | 64*[fluorescence artefact?]
CC12CCC(=O)C=C1CCC1C2CCC2(C)C(O)CCC12 (stereo unspecified) | 122 | nt | -1 | 6
COc1ccc(-n2c(O)c(C=Nc3c(C)n(C)n(-c4ccccc4)c3=O)c(=O)[nH]c2=O)cc1 | nt | -6 | nt | nt
COc1cccc(N2C(=O)CC(=O)NC2=O)c1 | 116 | -10 | -1 | 7
Cn1cccc1CN1CCN(C(=O)COc2ccccc2)CC1 | 101 | 13 | 0 | 93*[fluorescence artefact?]
CN1CCN(c2ccc(N)c(N3CCN(C)CC3)c2)CC1 | 73 | 5 | 11 | 19
CN1CCN(c2ccc(N)cc2)CC1 | 14 | 2 | 84*[fluorescence artefact?] | 91*[fluorescence artefact?]
O=P1(NCc2ccco2)COc2ccccc2OC1 | 211*[fluorescence artefact?] | 1 | -1 | 2
